# Experimental data reported in the supplement of paper PMC12669032.
# Values without a mark were called inactive.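 Rule for the calls: active = AUC reduced over 20% with Padj below 0.05 in at least 2 of 3 replicates; inactive = otherwise.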
# How the values were obtained:
# Assay in all cases: growth AUC relative to DMSO control (median of replicates) (fraction); higher = more growth (less inhibition), active = hit call of the paper
# Settings in all cases: 20 µM; 24 h
# Akkermansia muciniphila = system: Akkermansia muciniphila
# Summary of the method: (§1)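 OD600 was recorded every hour for 24 h in anaerobic monocultures of gut bacteria kept at 37 °C in mGAM, seeded at OD600 0.05 and given 20 µM compound in 1% DMSO. The area under each growth curve was scaled to the plate median of solvent-only wells, or to row and column medians for the industrial chemical plate. Before this step, the minimum OD was set to 0. Reported values are medians of three biological replicates run on separate days.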
# Bacteroides caccae = system: Bacteroides caccae
# Summary of the method: as §1
# Bacteroides clarus = system: Bacteroides clarus
# Summary of the method: as §1
# Bacteroides dorei = system: Bacteroides dorei
# Summary of the method: as §1
# Bacteroides stercoris = system: Bacteroides stercoris
# Summary of the method: as §1
# [1] = system: Bacteroides thetaiotaomicron
# Summary of the method: as §1
# Bacteroides uniformis = system: Bacteroides uniformis
# Summary of the method: as §1
# [2] = system: Bifidobacterium longum subsp. longum
# Summary of the method: as §1
# Clostridium difficile = system: Clostridium difficile
# Summary of the method: as §1
# Collinsella aerofaciens = system: Collinsella aerofaciens
# Summary of the method: as §1
# Coprococcus comes = system: Coprococcus comes
# Summary of the method: as §1
# Escherichia coli ED1a = system: Escherichia coli ED1a
# Summary of the method: as §1
# Escherichia coli IAI1 = system: Escherichia coli IAI1
# Summary of the method: as §1
# Eubacterium rectale = system: Eubacterium rectale
# Summary of the method: as §1
# [3] = system: Fusobacterium nucleatum subsp. animalis
# Summary of the method: as §1
# Lactobacillus gasseri = system: Lactobacillus gasseri
# Summary of the method: as §1
# Lactobacillus paracasei = system: Lactobacillus paracasei
# Summary of the method: as §1
# Odoribacter splanchnicus = system: Odoribacter splanchnicus
# Summary of the method: as §1
# [4] = system: Parabacteroides distasonis
# Summary of the method: as §1
# Parabacteroides merdae = system: Parabacteroides merdae
# Summary of the method: as §1
SMILES,growth AUC (Akkermansia muciniphila),growth AUC (Bacteroides caccae),growth AUC (Bacteroides clarus),growth AUC (Bacteroides dorei),growth AUC (Bacteroides stercoris),growth AUC [1],growth AUC (Bacteroides uniformis),growth AUC [2],growth AUC (Clostridium difficile),growth AUC (Collinsella aerofaciens),growth AUC (Coprococcus comes),growth AUC (Escherichia coli ED1a),growth AUC (Escherichia coli IAI1),growth AUC (Eubacterium rectale),growth AUC [3],growth AUC (Lactobacillus gasseri),growth AUC (Lactobacillus paracasei),growth AUC (Odoribacter splanchnicus),growth AUC [4],growth AUC (Parabacteroides merdae)
COP(=S)(OC)Oc1ccc([N+](=O)[O-])c(Cl)c1,1.04,0.99,0.973,0.972,0.973,0.993,0.943,1.01,0.961,0.958,0.95,0.97,0.984,1.18,0.975,0.893,0.974,0.876,0.921,0.932
CNC(=O)/C=C(\C)OP(=O)(OC)OC,1.05,1.03,0.991,1.02,1.09,1.01,1.01,0.947,1.04,1.04,1.05,1.05,1.02,0.999,1.02,1.03,1.06,0.989,1.03,1.01
Nc1cc(Cl)cc(C(=O)O)c1Cl,1.03,0.975,1.02,1.04,1.06,1,0.958,1.04,1.01,1.06,0.992,1.01,1.04,1.01,0.994,1.13,1.03,1.09,1.01,0.977
C[C@@H](Oc1ccc(Oc2cnc3cc(Cl)ccc3n2)cc1)C(=O)O,1.07,0.938,1.05,1,1.29,0.986,0.988,0.964,0.989,0.976,1.05,1.02,1,0.987,1.08,0.997,1.04,0.97,0.983,1.03
COP(=O)(OC)OC(Br)C(Cl)(Cl)Br (stereo not given),0.978,0.987,0.977,0.986,0.984,0.953,0.962,0.99,0.987,1.03,0.976,0.991,1.02,0.915,0.973,1.02,1.01,0.937,1.06,1.01
CNC(=O)c1cc(C#N)cc(C)c1NC(=O)c1cc(Br)nn1-c1ncccc1Cl,0.947,1.04,0.977,1.01,0.933,0.982,0.995,0.999,1,0.981,0.996,1.01,1.02,0.972,0.88,1.12,1.02,0.99,1.02,0.983
Cc1cccc2sc3nncn3c12,0.892,0.989,0.965,1.04,1.03,0.993,1.01,0.964,0.973,1.07,0.98,0.987,0.977,0.939,0.988,1.05,0.957,1.03,0.991,1
O=C(O)c1cc(Cl)ccc1Cl,0.97,0.998,0.989,0.961,0.89,1,1.03,1.17,1.02,0.952,0.994,0.97,0.984,1.02,0.994,0.869,0.934,1.08,0.978,0.96
COc1nc(C)nc(NC(=O)NS(=O)(=O)c2ccccc2CCC(F)(F)F)n1,0.874,0.985,1.01,0.992,0.978,0.948,0.978,0.966,0.992,0.966,0.967,0.997,0.976,0.954,0.992,1.06,1,0.962,1.01,1
CCCC1COC(Cn2cncn2)(c2ccc(Cl)cc2Cl)O1 (stereo not given),1.02,0.952,0.912,0.945,0.854,0.902,0.871,0.97,0.956,0.981,0.941,0.979,0.972,0.545 (active),1,0.968,0.936,0.977,0.837,0.855
O=C(NC(=O)c1c(F)cccc1F)Nc1cc(Cl)c(OC(F)(F)C(F)F)c(Cl)c1,1.17,1,0.954,0.967,1.05,0.998,0.956,0.999,0.967,0.994,0.96,0.965,0.982,0.892,0.877,0.986,0.62,0.983,0.994,0.992
CNC(=O)N(C)c1nnc(C(C)(C)C)s1,0.742,1.02,0.97,1.05,1,0.993,1.01,0.925,1,1.04,0.995,0.99,0.945,0.931,0.969,1.16,0.941,0.963,0.973,1
Oc1c(Br)cc(Br)cc1Br,0.965,0.916,0.917,1.01,1.22,1.01,0.966,0.984,0.982,0.991,1.01,0.945,0.845,1,1.03,1.13,0.919,0.748,0.934,0.991
CCC(C)(CC)c1cc(NC(=O)c2c(OC)cccc2OC)on1,1.05,1.01,0.949,1.03,1.04,0.959,0.965,1.04,1,0.959,1.03,1.01,0.988,0.986,0.986,0.932,1.02,1.04,1,0.939
CCOP(=S)(OCC)Oc1cc(C)nc(C(C)C)n1,1.04,1.02,1,1.03,0.972,1.01,1.02,0.972,1.02,0.986,0.982,1,0.992,1.12,1.03,1.02,1.03,0.999,0.924,1
CCCCN(CC)c1c([N+](=O)[O-])cc(C(F)(F)F)cc1[N+](=O)[O-],0.993,1,0.964,1.01,1,1.02,0.99,1.01,1.11,1.04,1.03,0.994,1,0.864,1.04,1,1.03,1.05,1.06,1
